PLK1 PBD block – inhibitors of human PLK1 polo-box domain binding; Plk1 PBD binding of FITC phosphopeptide, fluorescence polarization; AID 720504; 360,000 tested, 2.8% active; Potency, µM, without a hit: max response, negative = inhibition, usual class: inhibitors; further: series mostly up to about 57 µM; nearly all actives have a fitted effect of over 65% in size
VDR inhibitor – inhibitors of human vitamin D receptor | VDR-SRC2-3 peptide fluorescence polarization, 2 h | 400,000 tested, 0.93% active | Potency, µM, for inactives: max response, negative = inhibition, actives largely listed as inhibitors | P11473
Target sequence (P11473 whole entry, looked up): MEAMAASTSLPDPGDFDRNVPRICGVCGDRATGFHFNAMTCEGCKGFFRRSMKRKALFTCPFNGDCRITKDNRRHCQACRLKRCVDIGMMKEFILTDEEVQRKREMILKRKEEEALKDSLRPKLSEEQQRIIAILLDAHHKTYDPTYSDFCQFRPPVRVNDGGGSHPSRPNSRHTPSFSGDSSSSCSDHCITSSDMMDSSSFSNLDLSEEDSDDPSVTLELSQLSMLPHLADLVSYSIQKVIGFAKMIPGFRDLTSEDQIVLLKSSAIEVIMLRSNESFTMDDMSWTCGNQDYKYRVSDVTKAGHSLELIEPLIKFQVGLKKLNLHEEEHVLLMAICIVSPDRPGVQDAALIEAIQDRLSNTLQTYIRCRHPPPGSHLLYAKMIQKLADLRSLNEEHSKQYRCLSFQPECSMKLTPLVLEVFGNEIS
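Inhibition of the VDR/SRC2-3 peptide interaction is quantified by fluorescence polarization. Compounds (23 nl, pintool) incubate with the reagents for 2 hours at ambient room temperature.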
KAT2A inh – inhibitors of human GCN5L2 histone acetyltransferase. Q92830. GCN5L2 HAT assay, ThioGlo1 CoA-SH fluorescence. Potency, µM (doses to about 58.9 µM), inactives show top-dose activity change, negative = inhibition, most hits filed as inhibitors. 390,000 tested, 0.21% active. AID 504327
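qHTS, 1536-well. 20nM enzyme, pH 7.5 HEPES/EDTA/Tween-20 buffer; 15 min compound preinc., RT. Start: 75uM H3(1-25), 70uM AcCoA, 50uM ThioGlo1. Read Ex340/Em540 at t=0 (autofluorescence flag) and t=20 min.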
TDP1 inh – inhibitors of human tyrosyl-DNA phosphodiesterase TDP1; Q9NUW8; recombinant TDP1, AlphaScreen DNA substrate cleavage; Potency, µM (titrated, usually from 130 µM), for inactives: top-dose activity change, negative = inhibition, most hits filed as inhibitors; 350,000 tested, 0.28% active; further: nearly all actives have a fitted effect of over 40% in size
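Signal: AlphaScreen proximity between streptavidin donor and anti-FITC acceptor beads on intact substrate. Reaction: Tdp1 1 nM, substrate 15 nM final, 5 min RT after 15 min compound preincubation.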
DT40 TDP1 CPT – DT40-hTDP1 cell growth loss with CPT; 420,000 tested, 12% active; Potency, µM (series often up to 46.2 µM), for the others: at the highest dose activity change, negative = growth inhibition, usual class: inhibitors; chicken DT40 Tdp1-/-;hTDP1 cells + 20 nM CPT, ATP luminescence, 48 h; further: nearly all actives have a fitted effect of over 55% in size
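Chicken DT40 Tdp1-/- cells complemented with human TDP1, 400 cells/well, exposed to compounds plus 20 nM camptothecin for at least 48 h at 37 C; viability read as ATP content by CellTiter-Glo luminescence.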
TDP1 cell noCPT – qHTS for Inhibitors of human tyrosyl-DNA phosphodiesterase 1 (TDP1): qHTS in cells in absence of CPT | DT40 Tdp1-/- hTDP1 cells, no CPT, ATP luminescence, 48 h | Potency, µM (top dose mostly 46.2 µM), for inactives: at the top dose activity change, negative = growth inhibition, hits mostly inhibitors | 420,000 tested, 15% active | AID 686978, 2013; further: nearly all actives have a fitted effect of over 55% in size
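No-CPT arm: Tdp1-/-;hTDP1 DT40 cells (400/well) plus compounds, incubated ≥48 hr at 37 °C. Readout CellTiter-Glo luminescence.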
* hit, by the source's call; ? = inconclusive; nt = not tested or not shown; [ ] = dose if it differs, or a comment. Hits are enriched below; roughly 18% of the tested compounds scored in any of these assays. The call rests on the fitted dose curve; in most records, active means well fitted curve in the direction sought with a large enough effect; inconclusive means small, poorly fitted or top-dose-only effect, or another doubt; inactive means no such curve, though single readings can be large; an effect the other way counts as inactive or inconclusive. On the % scale 0 is the no-effect control and ±100 the full control effect; potency means the concentration at half of the fitted maximal effect.

SMILES	PLK1 PBD block	VDR inhibitor	KAT2A inh	TDP1 inh	DT40 TDP1 CPT	TDP1 cell noCPT
Nc1ccccc1N=Cc1ccc(-c2cccc(Cl)c2)o1	?	-8%	20%	6%	21µM*	23µM*
CN(C)c1ccc(/C=C/C(=O)c2ccc(O)cc2)cc1	64%	2%	nt	nt	?	10µM*
O=C(N/N=C/c1ccccc1O)c1cccc(C(F)(F)F)c1	2%	-5%	-16%	?	5.2µM*	3.3µM*
O=C(CN1C(=O)CC(c2ccc(F)cc2)=Nc2ccccc21)NCc1ccccc1Cl	nt	5%	-1%	2%	?	26µM*
COc1ccc(CCNC(=O)Cn2c(=O)n(-c3ccc(F)cc3F)c(=O)c3sccc32)cc1OC	2%	12%	0%	2%	?	?
O=C(CCC1CCCN(C(=O)Cc2cccc(F)c2)C1)N1CCN(c2ccccn2)CC1 (stereo unspecified)	-15%	-11%	-1%	0%	-2%	-20%
Clc1cncc(Cl)c1NNc1c2ccccc2nc2ccccc12	-6%	-23%	-3%	8%	?	?
COc1ccc(C(CNC(=O)COc2ccc(Br)cc2F)N2CCCC2)cc1 (stereo unspecified)	-1%	-11%	1%	3%	-16%	-26%
Cc1ccc(C)c(N2CCN(C(=O)c3cn(CC(C)C)c(=O)c4c3c3ccccc3n4C)CC2)c1	nt	0%	-12%	0%	?	23µM*
COC(=O)C1=C(C)N(Cc2ccccc2)[C@]23O[C@](C(=O)OC)(C(=O)N2C1c1ccccc1)C(C(=O)OC)C3C(=O)OC (stereo partly specified)	nt	nt	nt	-4%[21 µM]	nt	nt
Cc1ccc(-n2ncc(C(=O)Nc3cc(Cl)cc(Cl)c3)c2C2CCNCC2)cc1C	-1%	-5%	-6%	5%	?	?
Cc1ccc(S(=O)(=O)NCc2ccccc2)cc1C(=O)N1CCCCCCC1	-10%	-12%	-10%	nt	-19%	?
COc1cccc(N2CCN(C(=O)c3ccc(OC)c(S(=O)(=O)NC4CC4)c3)CC2)c1	1%	nt	nt	nt	?	16µM*
CCOC(=O)c1nn(-c2ccccc2)c(-c2ccccc2)c1C(=O)c1ccccc1	-1%	6%	-7%	-2%	?	?
COc1ccc(OC)c(/C=N\NC(=O)c2cc3c(ccc4ccccc43)o2)c1	-2%	9%	-17%	3%	?	?
COc1ccc(CCNC(=O)c2cc3c(=O)n4ccccc4nc3n(CC3CCCO3)c2=N)cc1 (stereo unspecified)	2%	-6%	nt	nt	21µM*	26µM*
COc1ccccc1NC(=O)CCNS(=O)(=O)c1ccc2[nH]c(=O)oc2c1	30µM*	?	-2%	-6%	23µM*	?
CCCC[C@@H]1CNC(=O)C(=O)N1CCCCC1CCCCC1	-16%	nt	nt	nt	?	?
O=C(CC(Sc1ccc(Br)cc1)C(=O)O)c1ccc(Br)cc1 (stereo unspecified)	nt	nt	-6%	nt	nt	nt
Cc1ccccc1Nc1c(-c2ccco2)nc2c(C)cccn12	nt	-8%	-17%	15%	23µM*	21µM*
C=C(Br)Cn1c(CC(C)C)nc2ccccc21	2%	-10%	2%	1%	12µM*	9.2µM*
CNC(=S)NCCc1cc2c(OC)ccc(OC)c2[nH]c1=O	19µM*	?	-5%	6%	-22%	?
Cc1ccc(OCc2cc(=O)n3cc(C)sc3n2)c(C)c1	nt	-3%	7%	-1%	-1%	12%
CCN1CCN(c2cc(C)c3cc(NC(=S)N(CC)CC)ccc3n2)CC1	-9%	-7%	0%	-2%	?	?
CCOc1ccc(NC(=O)CC2C(=O)N(c3ccc(C)cc3)C(=O)N2Cc2ccc(OC)cc2)cc1 (stereo unspecified)	nt	-5%	0%	-4%	?	23µM*
SMILES	PLK1 PBD block	VDR inhibitor	KAT2A inh	TDP1 inh	DT40 TDP1 CPT	TDP1 cell noCPT
CCOc1cc(C(=O)NCCc2csc3nc(-c4ccccc4F)nn23)cc(OCC)c1OCC	nt	7%	-2%	-1%	23µM*	?
CC1Nc2ncnc(N3CCOCC3)c2N(Cc2ccc(Cl)cc2)C1=O (stereo unspecified)	-13%	-10%	-1%	nt	-23%	?
COc1ccc(CNC(=O)CSCc2ccc(C)cc2)c(OC)c1	nt	9%	-1%	8%	?	?
O=C(NCc1ccc(F)cc1)c1ccc(CSCc2cccc(Cl)c2)o1	nt	5%	-3%	0%	?	21µM*
COc1ccc(-c2c(C)nn3c(-c4ccccc4)cc(-c4ccccc4)nc23)cc1	nt	-1%	-1%	5%	?	?
CCCCN(CC)CCCNC(=O)c1cc2c(=O)n(CC)c3ccccc3c2s1	-5%	-8%	18%	nt	?	?
CC1CCCCCCC1OC(=O)c1ccccc1C(=O)O (stereo unspecified)	-4%	-21%	nt	nt	-2%	-22%
COc1ccc(CN=C2NN=C(c3ccccc3)CS2)cc1	?	-29%	-13%	6%	3%	?
Cc1noc(C)c1CSc1nc2ccccc2nc1NS(=O)(=O)c1ccc(Cl)cc1	6µM*	-7%	-15%	6%	15µM*	12µM*
CCOc1cc(-c2c(C#N)c(N)nc3c2CCCC3)ccc1O	-8%	2%	-3%	6%	?	21µM*
CCCc1ccc(C(O)c2ncc(-c3ccccc3F)[nH]2)cc1 (stereo unspecified)	4%	nt	nt	nt	18µM*	?
CCn1c(SCC(N)=O)nc2sc3c(c2c1=O)CCN(C)C3	-4%	6%	-4%	0%	23µM*	13µM*
Cc1cc(C)c(CN2CCC(n3nccc3NC(=O)c3ccccc3Cl)CC2)cc1C	-19%	-8%	-4%	-1%	15µM*	?
O=C(C1CCCCC1)N1CCC2CC1c1cc(-c3ccc4c(c3)OCO4)ccc12 (stereo unspecified)	-2%	nt	nt	nt	18µM*	18µM*
COc1ccc(OC)c(NC(=O)N2CCC3(CC2)Oc2ccccc2C(=O)N3Cc2ccccc2F)c1	nt	-16%	-6%	-3%	?	15µM*
CC(=O)c1cccc(NC(=O)C2CCCN2S(=O)(=O)c2cccc3cccnc23)c1 (stereo unspecified)	-14%	-11%	-11%	0%	?	-28%
C=CCn1c(=O)c2c(nc3n2CC(C)CN3CCc2ccccc2)n(C)c1=O (stereo unspecified)	-1%	-12%	-5%	5%	?	?
O=C(N/N=C/c1ccc(O)c([N+](=O)[O-])c1)C(O)(c1ccccc1)c1ccccc1	3%	-7%	-14%	nt	?	2.9µM*
